Here are results for twelve compounds from PubChem BioAssay (EPA / NIEHS).

Inconclusive results are not listed. The source made the active and inactive calls. The calls were made as follows, unless noted: active = hit-call score of the fitted dose curve at least 0.9, where 1 is the maximum; inactive = score below 0.9.

Assay [1] can be described thus: CEETOX_H295R_OHPREG: CeeTox H295R High-throughput Steroidogenesis Assay for OH-Pregnenolone (OHPREG) (AID 2283434). The note with it: actives raise or lower the signal. In short, it runs like this:
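Secreted 17alpha-hydroxypregnenolone measured by HPLC-MS/MS after liquid-liquid extraction. Human adrenal H295R cells received 48 h forskolin (10 uM) stimulation before 48 h chemical exposure at 0.1% final DMSO; MTT viability in same wells; bidirectional fit against DMSO.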

Assay [2] can be described thus: CEETOX_H295R_ESTRADIOL: CeeTox H295R High-throughput Steroidogenesis Assay for Estradiol (AID 2283440).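 Also: estradiol secreted into medium quantified by LC-MS/MS after dansyl derivatisation.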 The note with it: actives raise or lower the signal. The procedure, abridged: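 Estradiol secreted into the medium was measured by tandem mass spectrometry after liquid-liquid extraction and dansylation. Human H295R cells had been forskolin-primed (10 uM, 48 h) before a 48 h chemical exposure with 0.1% DMSO.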

Assay [3] is described as follows: CEETOX_H295R_PROG: CeeTox H295R High-throughput Steroidogenesis Assay for Progesterone (PROG) (AID 2283442). The note with it: actives raise or lower the signal. The procedure, abridged: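 Steps: seed H295R cells and let them adhere overnight; prime 48 h with 10 uM forskolin; dose with compound in DMSO at 0.1% final for 48 h; extract medium steroids with MTBE; measure progesterone by LC-MS/MS. MTT viability was run in the same wells.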

For assay [4], the target named is Peroxisome proliferator-activated receptor gamma (Homo sapiens) (UniProt P37231). Description: OT_PPARg_PPARgSRC1_0480: Odyssey Thera (OT) 8-hour Protein-Complementation Assay for Peroxisome Proliferator-activated Receptor Gamma / SRC-1 Co-activator (AID 2283387; active = hit-call score of the fitted dose curve at least 0.9, where 1 is the maximum;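 also: nuclear to cytoplasmic split Venus YFP fluorescence ratio reporting PPARg SRC-1 interaction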). The procedure, abridged:
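Protein-fragment complementation in HEK293T: Venus YFP halves (residues 1-158, 159-239, mutated to IFP1/IFP2) fused to PPARg/SRC-1. 8 h exposure; N/C ratio at 488 nm; DMSO negative control.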

The target is the same in assay [5]. Description: OT_PPARg_PPARgSRC1_1440: Odyssey Thera (OT) 24-hour Protein-Complementation Assay for Peroxisome Proliferator-activated Receptor Gamma/ SRC-1 Co-activator (AID 2283388; active = hit-call score of the fitted dose curve at least 0.9, where 1 is the maximum;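 also: nuclear to cytoplasmic ratio of reconstituted Venus YFP fluorescence in fixed imaged cells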). The procedure, abridged: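 Protein-fragment complementation between PPARg and coactivator SRC-1 was measured by fluorescence imaging in transiently transfected HEK293T cells after 24 h treatment. Signal was quantified as N/C ratio in the 488 nm channel, with DMSO as negative control.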

Read-out in assay [6]: Tumor necrosis factor receptor superfamily member 6 (Homo sapiens) (UniProt P25445)
Nature of the assay: LTEA_HepaRG_FAS: Life Technologies and Expression Analysis (LTEA) Assay for Fas cell surface death receptor (FAS) using HepaRG (AID 2283447). The note with it: mRNA level, 48 h; actives raise or lower the signal. The procedure, abridged:
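FAS transcript level was measured by TaqMan qRT-PCR against three housekeeping genes after 48 h chemical exposure. Cells were HepaRG, 0.5% DMSO vehicle, with a top concentration of 100 uM and half-log dilutions over eight points, in duplicate.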

Read-out in assay [7]: Fatty acid synthase (Homo sapiens) (UniProt P49327)
Description: LTEA_HepaRG_FASN: Life Technologies and Expression Analysis (LTEA) Assay for Fatty Acid Synthase (FASN) using HepaRG (AID 2283448).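 As to AC50: differentiated human HepaRG liver cells in serum-free induction medium.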 The note with it: mRNA level, 48 h; actives raise or lower the signal. The procedure, abridged: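 HepaRG, 48 h exposure, 8-pt half-log series top 100 uM, 0.5% DMSO vehicle, duplicates. Readout: FASN transcript by Fluidigm qRT-PCR; housekeeping-normalized; bidirectional curve fit vs DMSO baseline.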

Read-out in assay [8]: Cyclin D2 (CCND2), CCND2 (gene 894)
Nature of the assay: LTEA_HepaRG_CCND2: Life Technologies and Expression Analysis (LTEA) Assay for Cyclin D2 (CCND2) using HepaRG (AID 2283449). The note with it: mRNA level, 48 h; actives raise or lower the signal. The procedure, abridged: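 CCND2 transcript levels, quantified by qRT-PCR and normalised to three housekeeping genes, were fitted bidirectionally against 0.5% DMSO. HepaRG cultures were dosed 48 h in duplicate with an 8-point half-log series up to 100 uM.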

Read-out in assay [9]: Cyclin Dependent Kinase Inhibitor 1A (CDKN1A), CDKN1A (gene 1026)
Description: LTEA_HepaRG_CDKN1A: Life Technologies and Expression Analysis (LTEA) Assay for Cyclin Dependent Kinase Inhibitor 1A (CDKN1A) using HepaRG (AID 2283450). The note with it: mRNA level, 48 h; actives raise or lower the signal. In short, it runs like this: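 Read-out is CDKN1A mRNA by TaqMan qRT-PCR, normalized to three housekeeping genes and fitted in both directions against the DMSO baseline. Human HepaRG cells were treated 48 h with test chemicals up to 100 uM in half-log steps, 0.5% DMSO.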

Read-out in assay [10]: Cyclin D1 (CCND1), CCND1 (gene 595)
Nature of the assay: LTEA_HepaRG_CCND1: Life Technologies and Expression Analysis (LTEA) Assay for Cyclin D1 (CCND1) using HepaRG (AID 2283451).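 As to AC50: differentiated human HepaRG liver cells in serum-free induction medium; TaqMan qRT-PCR transcript level normalised to ACTB GAPDH and POLR2A housekeeping genes.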 The note with it: mRNA level, 48 h; actives raise or lower the signal. In short, it runs like this:
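HepaRG plated 48 h, medium switched to serum-free induction medium, chemicals added in duplicate (top 100 uM, half-log steps, 0.5% DMSO) for 48 h, cells lysed, RNA measured by TaqMan qRT-PCR.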

Read-out in assay [11]: catalase (CAT), CAT (gene 847)
Nature of the assay: LTEA_HepaRG_CAT: Life Technologies and Expression Analysis (LTEA) Assay for catalase (CAT) using HepaRG (AID 2283452). Particulars: mRNA level, 48 h; actives raise or lower the signal. The procedure, abridged:
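Expression of CAT was quantified by TaqMan qRT-PCR with ACTB/GAPDH/POLR2A normalization after 48 h chemical exposure of HepaRG. Eight-point half-log series, top 100 uM, in 0.5% DMSO; gain or loss fitted against vehicle.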

Read-out in assay [12]: flavin-containing dimethylaniline monooxygenases 3 (FMO3), FMO3 (gene 2328)
Nature of the assay: LTEA_HepaRG_FMO3: Life Technologies and Expression Analysis (LTEA) Assay for flavin-containing dimethylaniline monooxygenases 3 (FMO3) using HepaRG (AID 2283453).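 As to AC50: differentiated human HepaRG liver cells in serum-free induction medium; FMO3 transcript by TaqMan qRT-PCR normalized to ACTB GAPDH and POLR2A.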 The note with it: mRNA level, 48 h; actives raise or lower the signal. The procedure, abridged:
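Eight-point concentration-response in serum-free HepaRG cultures (top 100 uM, 0.5% DMSO, 48 h). Read-out: FMO3 mRNA level normalized to three endogenous control genes, fitted bidirectionally versus vehicle.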

Read-out in assay [13]: Cytochrome P450 (CYP1A1), CYP1A1 (gene 1543)
Nature of the assay: LTEA_HepaRG_CYP1A1: Life Technologies and Expression Analysis (LTEA) Assay for Cytochrome P450 (CYP1A1) using HepaRG (AID 2283454). The note with it: mRNA level, 48 h; actives raise or lower the signal. In short, it runs like this: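 HepaRG, 48 h post-plating switched to serum-free induction medium; 8-pt conc-response (top 100 uM, half-log, 0.5% DMSO), duplicates, 48 h. Lysis in RLT, TaqMan qRT-PCR for CYP1A1; gain or loss vs DMSO.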

Read-out in assay [14]: CFLAR gene, CFLAR (gene 8837)
Description: LTEA_HepaRG_CFLAR: Life Technologies and Expression Analysis (LTEA) Assay for CFLAR gene using HepaRG (AID 2283455). The note with it: mRNA level, 48 h; actives raise or lower the signal. The procedure, abridged: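 Transcript level by qRT-PCR (normalized to ACTB, GAPDH and POLR2A) after 48 h chemical exposure of HepaRG cells, top concentration 100 uM with half-log steps, 0.5% DMSO vehicle, duplicates; fitted bidirectionally against DMSO baseline.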

The nature of assay [15]: CEETOX_H295R_11DCORT: CeeTox H295R High-throughput Steroidogenesis Assay for 11-Deoxycortisol (11DCORT) (AID 2283432). The note with it: actives raise or lower the signal. In short, it runs like this: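 Adrenal carcinoma line H295R, run per OECD 456 with minor changes, was forskolin-stimulated (10 uM, 48 h) before a 48 h chemical exposure at 0.1% DMSO. Secreted 11-deoxycortisol was quantified by HPLC-MS/MS.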

Assay [16] can be described thus: CEETOX_H295R_CORTIC: CeeTox H295R High-throughput Steroidogenesis Assay for Corticosterone (CORTIC) (AID 2283437). The note with it: actives raise or lower the signal. In short, it runs like this:
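Medium corticosterone was quantified by tandem mass spectrometry following 48 hours of chemical exposure (0.1% DMSO) in human H295R cells previously stimulated 48 hours with 10 uM forskolin. Viability checked by MTT; chemicals diluted and retested when viability fell below 70%.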

Assay [17] is described as follows: CEETOX_H295R_CORTISOL: CeeTox H295R High-throughput Steroidogenesis Assay for Cortisol (AID 2283438).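 Also: cortisol secreted into medium quantified by LC-MS/MS.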 Particulars: actives raise or lower the signal. In short, it runs like this:
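Read-out: cortisol in culture medium by reverse-phase C18 HPLC with ESI-positive tandem MS, after MTBE liquid-liquid extraction. Cells: human adrenal H295R, forskolin-primed (10 uM, 48 h) before 48 h chemical exposure in 0.1% DMSO.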

Assay [18] can be described thus: CEETOX_H295R_DOC: CeeTox H295R High-throughput Steroidogenesis Assay for DOC (AID 2283439). Particulars: actives raise or lower the signal. In short, it runs like this:
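Human adrenocortical H295R cells, passages up to 10, received 10 uM forskolin for 48 h before chemical addition. After another 48 h exposure in 0.1% DMSO, secreted DOC was measured by LC-MS/MS, with gain or loss fitted against DMSO controls.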

A short description of assay [19]: CEETOX_H295R_ANDR: CeeTox H295R High-throughput Steroidogenesis Assay for Androstenedione (ANDR) (AID 2283436). Particulars: actives raise or lower the signal. In short, it runs like this:
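Medium from 48 h chemical-treated H295R adrenal cells was extracted with MTBE and androstenedione measured by LC-MS/MS. Activity was fit in both directions relative to DMSO. Cytotoxic concentrations were re-tested after dilution until MTT viability reached ≥70%.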

Sequence of Fatty acid synthase (Homo sapiens) (P49327 whole entry, looked up): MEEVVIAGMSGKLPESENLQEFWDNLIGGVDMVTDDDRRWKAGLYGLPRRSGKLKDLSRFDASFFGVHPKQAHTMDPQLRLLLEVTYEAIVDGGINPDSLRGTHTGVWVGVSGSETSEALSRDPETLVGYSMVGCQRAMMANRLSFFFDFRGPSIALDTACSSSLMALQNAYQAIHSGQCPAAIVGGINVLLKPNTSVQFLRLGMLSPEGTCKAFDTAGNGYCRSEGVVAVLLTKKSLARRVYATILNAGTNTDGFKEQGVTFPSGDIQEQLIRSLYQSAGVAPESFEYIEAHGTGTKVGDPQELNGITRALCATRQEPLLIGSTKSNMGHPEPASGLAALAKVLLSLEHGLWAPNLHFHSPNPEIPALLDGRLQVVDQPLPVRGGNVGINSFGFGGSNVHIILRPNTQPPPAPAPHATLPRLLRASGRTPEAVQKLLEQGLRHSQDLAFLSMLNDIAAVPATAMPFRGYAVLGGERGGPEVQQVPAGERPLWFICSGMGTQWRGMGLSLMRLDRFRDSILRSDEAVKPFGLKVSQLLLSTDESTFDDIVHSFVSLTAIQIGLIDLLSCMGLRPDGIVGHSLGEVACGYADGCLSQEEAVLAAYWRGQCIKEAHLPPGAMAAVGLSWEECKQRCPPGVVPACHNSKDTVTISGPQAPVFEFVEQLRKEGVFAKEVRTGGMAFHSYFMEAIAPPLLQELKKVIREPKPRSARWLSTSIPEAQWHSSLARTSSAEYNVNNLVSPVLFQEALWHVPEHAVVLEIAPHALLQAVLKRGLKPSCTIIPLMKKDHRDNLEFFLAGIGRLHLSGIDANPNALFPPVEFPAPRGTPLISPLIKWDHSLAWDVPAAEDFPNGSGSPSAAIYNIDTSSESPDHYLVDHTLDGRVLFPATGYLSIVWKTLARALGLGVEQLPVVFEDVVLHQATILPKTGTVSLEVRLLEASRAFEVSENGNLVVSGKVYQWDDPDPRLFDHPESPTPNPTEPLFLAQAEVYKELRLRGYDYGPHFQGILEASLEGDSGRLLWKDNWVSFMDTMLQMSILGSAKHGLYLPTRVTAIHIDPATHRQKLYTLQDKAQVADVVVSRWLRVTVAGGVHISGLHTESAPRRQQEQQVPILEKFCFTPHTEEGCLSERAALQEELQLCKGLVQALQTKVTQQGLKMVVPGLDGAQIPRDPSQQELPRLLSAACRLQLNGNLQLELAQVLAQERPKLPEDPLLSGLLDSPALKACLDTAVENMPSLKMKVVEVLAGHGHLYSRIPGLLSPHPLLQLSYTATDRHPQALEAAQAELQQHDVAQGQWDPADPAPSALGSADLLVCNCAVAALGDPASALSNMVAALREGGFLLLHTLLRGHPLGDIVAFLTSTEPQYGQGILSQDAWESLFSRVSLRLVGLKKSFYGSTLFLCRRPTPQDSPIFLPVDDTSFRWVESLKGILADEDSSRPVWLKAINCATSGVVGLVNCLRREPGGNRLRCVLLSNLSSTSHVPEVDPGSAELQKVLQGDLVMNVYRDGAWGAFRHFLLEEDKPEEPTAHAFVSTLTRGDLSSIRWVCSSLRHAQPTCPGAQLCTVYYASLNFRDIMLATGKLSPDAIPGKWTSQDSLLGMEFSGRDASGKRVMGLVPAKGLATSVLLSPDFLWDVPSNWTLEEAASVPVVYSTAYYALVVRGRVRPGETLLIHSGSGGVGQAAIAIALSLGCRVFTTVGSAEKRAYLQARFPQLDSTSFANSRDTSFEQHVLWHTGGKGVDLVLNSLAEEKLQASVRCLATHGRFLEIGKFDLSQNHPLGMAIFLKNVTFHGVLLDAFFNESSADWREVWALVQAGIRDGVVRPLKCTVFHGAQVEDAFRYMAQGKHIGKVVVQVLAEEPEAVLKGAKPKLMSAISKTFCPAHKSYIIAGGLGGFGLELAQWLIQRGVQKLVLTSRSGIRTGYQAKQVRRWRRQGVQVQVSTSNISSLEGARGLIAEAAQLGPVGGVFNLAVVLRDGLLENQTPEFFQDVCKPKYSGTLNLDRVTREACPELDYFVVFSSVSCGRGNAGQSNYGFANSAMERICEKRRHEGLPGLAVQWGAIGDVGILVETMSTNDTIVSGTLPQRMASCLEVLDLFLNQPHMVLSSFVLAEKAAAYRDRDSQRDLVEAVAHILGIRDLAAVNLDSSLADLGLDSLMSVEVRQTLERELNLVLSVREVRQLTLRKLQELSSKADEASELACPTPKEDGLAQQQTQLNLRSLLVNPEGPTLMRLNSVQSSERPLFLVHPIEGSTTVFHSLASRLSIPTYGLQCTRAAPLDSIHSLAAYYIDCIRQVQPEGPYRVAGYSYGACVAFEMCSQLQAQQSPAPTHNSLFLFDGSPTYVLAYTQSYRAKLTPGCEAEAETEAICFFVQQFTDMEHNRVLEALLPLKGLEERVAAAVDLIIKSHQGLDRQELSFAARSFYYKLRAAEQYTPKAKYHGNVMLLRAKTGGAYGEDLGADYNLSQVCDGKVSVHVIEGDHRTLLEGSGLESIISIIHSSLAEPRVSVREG
Sequence of Peroxisome proliferator-activated receptor gamma (Homo sapiens) (P37231 whole entry, looked up, the tested form may be a part): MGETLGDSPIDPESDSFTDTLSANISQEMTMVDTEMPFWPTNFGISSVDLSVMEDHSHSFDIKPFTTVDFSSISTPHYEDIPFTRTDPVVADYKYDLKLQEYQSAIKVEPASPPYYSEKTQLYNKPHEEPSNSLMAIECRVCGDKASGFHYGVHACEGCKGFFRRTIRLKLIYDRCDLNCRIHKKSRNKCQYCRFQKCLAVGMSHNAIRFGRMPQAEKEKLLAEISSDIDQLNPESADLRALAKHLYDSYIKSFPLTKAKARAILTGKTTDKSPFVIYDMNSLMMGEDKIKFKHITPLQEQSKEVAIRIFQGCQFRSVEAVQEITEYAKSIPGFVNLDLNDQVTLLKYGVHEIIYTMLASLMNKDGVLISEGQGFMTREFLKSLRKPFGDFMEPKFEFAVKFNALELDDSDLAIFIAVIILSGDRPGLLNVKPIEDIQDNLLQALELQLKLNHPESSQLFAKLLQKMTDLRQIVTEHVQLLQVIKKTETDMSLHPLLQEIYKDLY

Regarding `C(=NC1CCCCC1)=NC1CCCCC1`, the result in assay [1], in assay [2] and in assay [3] was inactive.

With `C=CC(=O)OCCCCCC(C)C`, the call in [4], in [5], in assay [6], in assay [7], in [8] and in assay [9] was inactive. In addition, the compound was called inactive in assay [10], in [11], in assay [12] and in [14]. The AC50 in assay [13] was 50 µM (active).

With `CCCCCCCCC(=O)NCc1ccc(O)c(OC)c1`, the compound was classed as inactive in assay [15], in [1], in [16], in [17], in assay [18] and in assay [2]. Besides, the outcome in [3] was inactive.

Regarding `O=C1C2(Cl)C3(Cl)C4(Cl)C(Cl)(Cl)C5(Cl)C3(Cl)C1(Cl)C5(Cl)C24Cl` (centres undefined), the compound was called inactive in assay [4], in [5], in assay [6], in [13] and in [14]. Further, the AC50 in [7] is 93.5 µM (active); in assay [8] it was 91.9 µM (active); in assay [9], 93 µM (active); in assay [10], 92.9 µM (active); in assay [11], 93.5 µM (active); in [12] it was 22.6 µM (active).

Take `CCC[CH2][Sn]([Cl])([Cl])[Cl]`: in assay [5], the outcome was inactive.

As for `NC(=O)O`, the result in assay [6], in [7], in assay [9], in assay [10], in [11] and in [12] was inactive. The call in [13] and in [14] was inactive.

Consider `CN(CCCC(=O)c1cccnc1)N=O`, for which the result in assay [15], in assay [1], in [19], in [16], in assay [17] and in [18] was inactive. Moreover, the call in assay [3] was inactive.

On to `Cc1ccc(N)cc1Cl`, for which the compound was classed as inactive in assay [4] and in [5].

For `CCC(C)(C)c1ccc(O)c(C(C)(C)CC)c1`, the compound was classed as inactive in assay [4], in [5], in [6], in assay [7], in assay [8] and in [9]. The compound was called inactive in [10], in [11], in [12] and in [14]. The AC50 in assay [13] is 74 µM (active).

Consider `C=CC(=O)N(C)C`, for which the compound was called inactive in [15], in [1], in assay [16], in assay [17], in assay [18] and in assay [2]. The call in assay [3] was inactive.

Regarding `CC(C)OC(=O)Nc1ccccc1`, the compound was classed as inactive in assay [4], in assay [5], in [1] and in assay [3].

Take `Cl/C=C\C[N+]12CN3CN(CN(C3)C1)C2`: the call in assay [4] and in [5] was inactive.
